Rows were chosen to be rich in hits. Some 7.9% of all compounds tested hit in one or more screens of this group.
KB-V1 cytotox: KB-V1 MDR subline cytotoxicity; Potency, µM (highest dose often 46.1 µM), actives largely listed as cytotoxic; KB-V1 MDR cells viability, CellTiter-Glo, 72 h; 400,000 compounds, 3.4% hits; AID 1347076; further: on the % scale 0 is the no-effect control and ±100 the full control effect; nearly all actives have a fitted effect of over 60% in size
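In this primary screen, KB-V1 cells overexpressing P-gp are incubated with library compounds (lowest to highest concentration) for 72 h at 37 degrees C before a luminescent ATP viability read.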
KB-3-1 cytotox: KB-3-1 parental cell cytotoxicity | KB-3-1 viability, CellTiter-Glo ATP luminescence, 72 h | Potency, µM (doses to about 46.1 µM), hits mostly cytotoxic | 400,000 compounds, 1.4% hits; further: on the % scale 0 is the no-effect control and ±100 the full control effect; nearly all actives have a fitted effect of over 60% in size
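Cytotoxicity measured as CellTiter-Glo luminescence after 72 h at 37 C. Compound titrations were pinned onto drug-naive KB-3-1 parental adenocarcinoma cells grown in DMEM with 10% FBS, and normalized data fitted to concentration-response curves.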
SW480 rerep: DNA re-replication induction in SW480 cells; AID 624297; SW480 DNA re-replication, Hoechst DNA content imaging, 48 h; 340,000 compounds, 1.8% hits; Potency, µM (titrated, usually from 46.1 µM), for inactives: top-dose re-replication activation, hits mostly activators; further: % of control where 0% means no effect; nearly all actives have a fitted effect of over 55% in size
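Treated cells incubate 48 hr (37 C, 5% CO2), are stained 40 min with Hoechst, and nuclear fluorescence is enumerated; a rise in nuclei with high DNA signal marks re-replication.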
HT1080NT lethal: kills 2HG-producing HT-1080-NT fibrosarcoma cells; HT-1080-NT fibrosarcoma viability, CellTiter-Glo ATP luminescence, 48 h; Potency, µM (highest dose often 46.1 µM), without a hit: top-dose activity, negative = less viability, most hits filed as cytotoxic; 360,000 compounds, 1.6% hits;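 further: NT is the 2HG producing partner of a matched IDH1 knockdown line; 0% = DMSO-treated cells and -100% = media-only wells without cells; nearly all actives have a fitted effect of over 55% in size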
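Luminescent CellTiter-Glo readout after 48 hours of compound exposure at 37 degrees C defined viability of HT-1080-NT cells. Activity was normalized to DMSO wells and cell-free media wells; concentration-response curves were fitted and assigned curve classes.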
HT1080 IDH1KD tx: toxicity to HT-1080 IDH1 knockdown cells (counter line) | 360,000 compounds, 2% hits | HT-1080 IDH1 knockdown viability, ATP luminescence, 48 h | Potency, µM (highest dose often 46.1 µM), inactives show at the highest dose activity, negative = toxicity, hits mostly cytotoxic;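 further: 0% = DMSO wells and -100% = cell-free medium wells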
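IDH1KD HT-1080 cells, 750/well, RPMI + 5% FBS; compound pinned after 2 h settling; 48 h, 37 °C; CellTiter-Glo luminescence; % activity normalised to DMSO and no-cell wells; curves fitted, classed by r2 and efficacy.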
MCF10A rereplic: inducers of DNA re-replication in MCF 10A breast cells | MCF 10A DNA re-replication, Hoechst nuclear intensity, 48 h | Potency, µM (series often up to 46.1 µM), inactives show at the top dose activity, positive = re-replication, hits mostly activators | 350,000 compounds, 2.9% hits; further: % of control where 0% means no effect; nearly all actives have a fitted effect of over 50% in size
Starred values were filed as active, the others as inactive; i = inactive; ? = inconclusive; nt = no result shown; [ ] = dose if it differs, or a comment. The call rests on the fitted dose curve; in most records, active means well fitted curve in the direction sought with a large enough effect; inconclusive means small, poorly fitted or top-dose-only effect, or another doubt; inactive means no such curve, though single readings can be large; an effect the other way counts as inactive or inconclusive. Potency means the concentration at half of the fitted maximal effect.

SMILES	KB-V1 cytotox	KB-3-1 cytotox	SW480 rerep	HT1080NT lethal	HT1080 IDH1KD tx	MCF10A rereplic
NNC(=S)Nc1ccc(S(=O)(=O)N2CCOCC2)cc1	?	i	3.1%	5.3%	-1.8%	-0.2%
COc1ccc(CNC(=O)c2ccc3nc(C(C)C)oc3c2)cc1OC	i	i	nt	nt	nt	nt
O=C(Nc1cc(S(=O)(=O)N2CCOCC2)ccc1N1CCCC1)c1cc(F)c(F)cc1Cl	16.4µM*	i	-2.6%	-7.3%	-0.2%	-0.7%
Nc1c(C(=O)c2ccccc2)oc2ccccc12	i	i	?	-10.2%	?	12.6µM*
COc1cc(/C=C2/C(=N)N3C(=NC2=O)SN=C3S(C)(=O)=O)ccc1OS(=O)(=O)c1ccc(C)cc1	i	i	?	-25.6%	?	?
CC(C)(C)c1ccc(-c2nnc(NC(=O)Nc3ccc4ccccc4c3)s2)cc1	i	?	nt	nt	nt	nt
Cc1ccc(OCC(=O)Nc2ccc(O)c(-c3nc4cc(C)c(C)cc4o3)c2)cc1	i	?	nt	nt	nt	nt
COc1cccc(NC(=O)c2c(-c3ccc(C)cc3)nnc3ccccc23)c1	i	i	nt	nt	nt	nt
O=C(OCc1cc(=O)n2nc(-c3cccs3)sc2n1)c1ccccc1Br	i	i	nt	nt	nt	nt
Cc1ccc(/C=N/n2cc(-c3ccccc3)[nH]c2=S)s1	i	i	18.4µM*	-5.7%	0.6%	5.6%[9.22 µM]
O=C(CCl)Nc1ccccc1Sc1ccc(Cl)cc1	?	?	14.6µM*	?	?	14.6µM*
O=C(Nc1ccccc1C(=O)Nc1ccccn1)c1cccc([N+](=O)[O-])c1	i	i	11.4%	-7.4%	-5.2%	3.66µM*
c1ccc2c(-c3cc(C4CCNCC4)[nH]n3)cccc2c1	i	?	13.0%	23.1µM*	20.6µM*	?
Cc1ccc2nc(/C(C#N)=C\c3ccc([N+](=O)[O-])o3)[nH]c2c1	i	i	?	?	2µM*	9.2µM*
CCc1n[nH]c(=S)n1/N=C/c1ccc(-c2ccc(Br)cc2)o1	i	i	-1.2%	?	?	18.4µM*
CCOC(=O)c1sc2c(c1C)C(c1cccs1)C1=C(CCCC1=O)N2 (stereo not given)	i	?	?	-21.1%	?	9.2µM*
O=[N+]([O-])c1ccc(Nc2c3ccccc3nc3ccccc23)cc1	i	i	2.6%	?	?	5.5%
Cc1c(Cl)cccc1-n1ncc(C(=O)N2CCN(C)CC2)c1C1CCN(C(=O)OC(C)(C)C)CC1	?	i	nt	nt	nt	nt
COc1ccc(Oc2ccc(/C=C/C(=O)c3ccc(O)cc3)cc2[N+](=O)[O-])cc1	?	i	7.31µM*	23.1µM*	?	2.91µM*
CCN1CCN(S(=O)(=O)c2ccc(S(=O)(=O)N(CC)Cc3ccccc3)cc2)CC1	?	i	11.6µM*	6.4%	-1.4%	1.84µM*
COc1ccccc1Nc1nc(N)nc(CCl)n1	?	i	11.6µM*	23.1µM*	11.6µM*	?
CC1=CC(C)=Nc2ccccc2N1	i	i	-9.6%	3.1%	-2.9%	20.6µM*
CN1CCc2nc3sc(C(=O)NCc4ccccc4)c(N)c3cc2C1	i	i	-0.9%	-3.7%	?	18.4µM*
Cc1ccccc1OCc1nc(-c2ccc(NC(=O)c3ccc4c(c3)OCO4)cc2)no1	?	i	?	20.6µM*	20.6µM*	20.6µM*
COc1ccc(CCNC(=O)c2cc(-c3ccccc3OC)on2)cc1OC	?	i	1.6%	6.8%	1.3%	3.7%
SMILES	KB-V1 cytotox	KB-3-1 cytotox	SW480 rerep	HT1080NT lethal	HT1080 IDH1KD tx	MCF10A rereplic
Cc1oc2ncn(C)c(=O)c2c1C(=O)N1CCN(c2ccc(Cl)cc2)CC1	i	i	nt	nt	nt	nt
CCCCOc1ccccc1C1CC(=O)NC2=C1C(=O)CCC2 (stereo not given)	?	?	?	2.31µM*	1.64µM*	4.11µM*
COc1ccc(/C=C2\CCC(C3CCCC3)C2=O)cc1Cn1nc(C)cc1C (stereo not given)	?	i	-3.1%	1.4%	0.9%	8.6%
CN1CCN(c2nc(-c3ccc(Br)cc3)nnc2-c2ccccc2)CC1	25.9µM*	i	-0.5%	?	20.6µM*	?
COc1ccccc1Sc1nc(-c2ccccn2)ncc1OC	i	?	?	-9.5%	?	-3.5%
COc1ccc(NC(=O)C(c2ccnc3ccccc23)n2c(=O)c(-c3ccccc3)nc3ccccc32)cc1 (stereo not given)	i	i	nt	-5.7%	-2.4%	nt
Cc1cc(C)cc(C(=O)NC(CC(N)=O)c2ccc(N3CCC(Cc4ccccc4)CC3)c([N+](=O)[O-])c2)c1 (stereo not given)	i	i	-2.7%	-1.9%	-4.1%	0.2%
Cc1ccc(NC(=O)CN(C)C(=O)Cc2coc3cc(C)c(C)cc23)cc1	i	i	-25.8%	0.0%	-6.4%	2.6%
COc1cc(/C=N/NC2=NCCCCC2)ccc1O	i	i	-6.0%	?	13.4%	-4.5%
Cc1cccc(C(CC(=O)NCc2ccco2)c2ccccc2)c1O (stereo not given)	i	i	-41.0%	3.5%	0.2%	2.8%
CN1/C(=C/C=C(/C#N)C(N)=O)C(C)(C)c2ccccc21	?	2.59µM*	6.31µM*	5.8µM*	5.8µM*	5.01µM*
